About 420 (0.61%) of roughly 69,000 compounds showed an effect of 50% or more. For the sample, strong results were picked, then their nearest neighbours and some compounds at random.
molecular target: T1, Histidine--tRNA ligase (Leishmania infantum) (UniProt A4I591); test: Leishmania infantum Histidine tRNA synthetase (LdHisRS); format: functional; parameters: scale not given: in the data most compounds retested in dose-response had high values; details: 30 µM
T1 sequence (whole entry): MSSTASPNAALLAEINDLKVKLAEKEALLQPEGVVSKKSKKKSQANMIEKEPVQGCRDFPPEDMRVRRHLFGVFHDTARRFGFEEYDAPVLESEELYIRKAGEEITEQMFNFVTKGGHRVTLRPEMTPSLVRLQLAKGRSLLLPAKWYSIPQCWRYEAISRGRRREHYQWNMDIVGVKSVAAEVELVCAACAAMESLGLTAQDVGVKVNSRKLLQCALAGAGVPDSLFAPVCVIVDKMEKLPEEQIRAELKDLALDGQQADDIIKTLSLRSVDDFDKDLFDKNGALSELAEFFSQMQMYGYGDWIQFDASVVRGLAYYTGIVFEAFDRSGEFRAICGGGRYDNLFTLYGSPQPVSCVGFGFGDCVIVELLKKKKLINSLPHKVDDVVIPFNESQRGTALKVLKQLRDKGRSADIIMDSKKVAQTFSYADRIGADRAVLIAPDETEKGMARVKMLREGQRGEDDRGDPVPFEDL

Structure (SMILES)	Percent Effect [%]
CC(C)Oc1ccccc1C1CC(=O)Nc2c1cnn2C (configuration not stated)	-14.3
O=C(c1cc(-c2ccco2)nc2c(Cl)cccc12)N1C[C@H]2CNC[C@H]2C1	53.3
CCn1nc(C)cc1C(=O)N1CC[C@H](OC)[C@H]2CN(CC3CC3)C[C@H]21	3.95
CC1=N[C@@]2(CC[C@@H]3CN(S(=O)(=O)N(C)C)C[C@@H]32)C(=O)N1CC(C)C	9.02
CCS(=O)(=O)N1C[C@H]2C[C@H](C(=O)N(C)C)[C@@H](C1)O2	6.57
CN(Cc1ccsc1)C(=O)Nc1ccc(=O)n(C)c1	123
CC(=O)N1[C@H](CN(C)C)C[C@@H]2CN(c3ncc(F)cn3)CC[C@@H]21	14.5
CN1C(=O)[C@H]2CC[C@@H]1CN(C(=O)Nc1ccccc1C(F)(F)F)C2	7.84
COc1cccc(CN2C[C@@H]3COC[C@]3(COc3cccnc3)C2)c1	19.3
CS(=O)(=O)NC[C@@H]1OC[C@H]2CN(C(=O)c3ccc[nH]3)CC[C@H]21	-383
O=C(c1cscn1)N1CC[C@@H]2[C@@H]1CCN2CC1CCOC1 (some centres not stated)	13.2
Cc1ccc(OCC(=O)N2C[C@@H]3CN(C)CCO[C@@H]3C2)cc1	5.17
O=S(=O)(C1CC1)N1CCO[C@H]2[C@H](OCCN3CCCC3)CC[C@@H]21	15.1
CCc1ccc2c(C3CN(CC4CCC4)C3)ncn2c1	69.8
CN(CCCc1ccccc1)C(=O)c1ccccc1NCC(=O)O	16.9
O=c1[nH]nc(CNCc2ccc(OC34CCCN(CC3)C4)cc2)[nH]1 (configuration not stated)	17.6
COc1cc(C#N)ccc1OC12CCCN(CC1)C2 (configuration not stated)	23.1
COC[C@@H]1CC[C@H]2[C@H](CCN2C(=O)c2ccncc2F)O1	22.6
COc1ccc(NC(=O)Cn2nc(C)c(C(C)=O)c2C)cc1	52.2
COc1ccc(NCc2ccccc2N2CCN(C(C)=O)CC2)cn1	24.7
Cc1cc(CN2CCc3nn(C)c(=O)cc3C2)on1	103
Cc1nnc(NCc2cccnc2N(C)C)c(C#N)c1C	15.4
COCCn1ccc(NC(=O)Nc2ccccn2)n1	13.2
Cn1c(=O)c2c(n3ncnc13)NC(=O)CC2c1ccc(F)cc1 (configuration not stated)	6.9

Structure (SMILES)	Percent Effect [%]
COc1ccc(Oc2nccc3occc23)cc1CN1CCCC1	58.1
c1ccc(CN2C[C@@H]3CC[C@H](C2)N(Cc2nnc(C4CC4)o2)C3)cc1	34
Cc1nnc(NCCc2coc(-c3ccc(F)cc3)n2)c(C#N)c1C	48.6
NCC1Cc2cc(-c3nccc(N4CCC(O)CC4)n3)cc(Cl)c2O1 (configuration not stated)	60
CCn1cc(C(=O)N2C[C@H]3C[C@H](Oc4ccccc4)C[C@H]3C2)cn1	11.5
O=C(NC[C@]12COC[C@H]1CN(Cc1nccs1)C2)c1ccccc1	17.5
COCCN1C(=O)C[C@H]2[C@H]1CCN2C(=O)c1ccc[nH]1	22.6
Cn1cc(NC(=O)C2CC(c3ccccc3)C2)ccc1=O (configuration not stated)	71.3
CCCc1ccc(CN2CCC3(CC2)CNC(=O)C3)o1	11.7
CS(=O)(=O)CCOCCNc1ccc(Br)cn1	16.9
Cn1cccc1C(=O)N1CC[C@H]2[C@H]1CCN2CC1CCOCC1	24.6
O=S1(=O)C[C@@H]2[C@H](C1)N(S(=O)(=O)N1CCCC1)CCN2Cc1ccccc1	19.2
COc1ccc(-n2cc(CNC(=O)c3cc[nH]n3)nn2)cc1	31.2
O=C(c1cocn1)N1CC[C@H]2OCC[C@@]2(COc2ncccc2F)C1	22.4
COCc1nc2cc(NCc3sc(C)nc3C)ccc2o1	79.5
COC(=O)c1ccc(CNC(=O)Nc2ccc(=O)n(C)c2)cc1	120
O=C(c1cnnn1-c1ccccc1)N1CCCC(c2ccn[nH]2)C1 (configuration not stated)	15.7
CC(=O)N1CC[C@H]2OCC[C@@H](C(=O)Nc3cccnc3C)[C@@H]2C1	17.3
Cc1csc(CN2CC[C@H]3C[C@@H](c4noc(C)n4)O[C@@H]3C2)n1	12.9
CNc1nc2c(s1)C(c1ccccc1F)CC(=O)N2 (configuration not stated)	70
c1cnc(N2CCN(C3CCC[C@@H]4CN(CC5CC5)C[C@H]34)CC2)nc1 (some centres not stated)	2.86
Cc1cc(=O)n(CC(=O)Nc2ccc(Cl)cc2)nc1C	7.2
CCc1ccc2c(C3CN(S(C)(=O)=O)C3)ncn2c1	12.6
CCN1C[C@@H]2CN(C(=O)c3ccsc3)C[C@@H]2C1=O	-28.6

Structure (SMILES)	Percent Effect [%]
Cc1noc(C)c1CNc1cccc(C(=O)N(C)c2ccccc2)c1	-0.855
CN(C)C(=O)CN1CCCC1c1cccc(Cc2ccccc2F)n1 (configuration not stated)	55.7
CC(CCc1cccn1C)NC(=O)Nc1cccn(C)c1=O (configuration not stated)	38.4
O=C(Cc1ccsc1)N1C[C@H]2CCC[C@@]2(COCc2ccccn2)C1	7.92
CC(C)c1cc(N2CCC(N)CC2)n2nccc2n1	22.9
Cc1nc(CN)cc(N2CCC(O)(c3ccc(Cl)cc3)CC2)n1	7.04
Cn1cc(NS(=O)(=O)c2ccc(OC(F)(F)F)cc2)ccc1=O	82
COc1ccc(CN2CCn3cccc3C2C)cc1F (configuration not stated)	29.5
N#Cc1ccc(C(=O)N2CC[C@H]3[C@H]2CCN3CC2CCOCC2)cc1	-5.77
CNC[C@H]1CC[C@H](c2cc(CN(C)S(=O)(=O)N(C)C)n(C)n2)CC1	-50
O=C(c1ccco1)N1C[C@@H]2[C@@H](C1)OCC(=O)N2Cc1cccnc1	20.4
COc1ccc(CN2CCO[C@H]3CN(C(=O)C4CC4)CC[C@H]3C2=O)cc1	11.1
CN1C(=O)CO[C@H]2CN(C(=O)c3ccc4c(c3)CCCC4)C[C@@H]21	0
Cc1noc([C@H]2C[C@H]3OCC[C@H]3N(S(=O)(=O)C3CC3)C2)n1	13.3
Cc1cc(C)cc(N2CCN(Cc3cccc(CCN)c3)CC2=O)c1	8.2
O=C(c1cc(-c2ccco2)nc2c(Cl)cccc12)N1CC[C@H]2CNC[C@H]21	40
Cc1ccc(C(=O)N2C[C@H]3CCC[C@@]3(COc3ccccn3)C2)nc1	16.4
NC(=O)c1cc(-c2cccc(C(=O)O)c2)cs1	15.8
Cc1nc(CN2C(=O)CC[C@H]3[C@@H]2CCN3C(=O)c2ccsc2)cs1	16.5
Cn1cc(NC(=O)c2ccccn2)cc(Cl)c1=O	10.3
Cc1ccc(N2CC[C@@H]3[C@@H]2CCN3C(=O)c2cscn2)nn1	7.89
Cc1nnc(N2CCc3cncnc3C2)c(C#N)c1C	65.3
COCc1nc2cc(NCc3csc(C)n3)ccc2o1	29.5
Cc1cnc(N2CCN(C)CC2)nc1-c1ccnn1C	7.84

— ChEMBL document CHEMBL3988442, “University of Dundee, Small-Polar-MMV Screening Library” (2021)
